Results on seven molecules are retold here after ChEMBL document CHEMBL1961873, “Compounds: GSK PKIS; Assays: Nanosyn kinase panel” (2012).

The target in assay [1] is Dual specificity protein kinase CLK3 (Homo sapiens) (UniProt P49761). The settings on record: at 1 µM.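 Also: each value is the mean inhibition of CLK3.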
Assay [2] concerns the target Dual specificity tyrosine-phosphorylation-regulated kinase 1A (Homo sapiens) (UniProt Q13627). The settings on record: at 0.1 µM.
Assay [3] shares this target. The settings on record: at 1 µM.
Assay [4] concerns the target Dual specificity tyrosine-phosphorylation-regulated kinase 1B (Homo sapiens) (UniProt Q9Y463). The settings on record: at 0.1 µM.
For assay [5] the target is unchanged. The settings on record: at 1 µM.
The target of assay [6] is T1, Dual specificity tyrosine-phosphorylation-regulated kinase 2 (Homo sapiens) (UniProt Q92630).
T1 sequence (whole entry): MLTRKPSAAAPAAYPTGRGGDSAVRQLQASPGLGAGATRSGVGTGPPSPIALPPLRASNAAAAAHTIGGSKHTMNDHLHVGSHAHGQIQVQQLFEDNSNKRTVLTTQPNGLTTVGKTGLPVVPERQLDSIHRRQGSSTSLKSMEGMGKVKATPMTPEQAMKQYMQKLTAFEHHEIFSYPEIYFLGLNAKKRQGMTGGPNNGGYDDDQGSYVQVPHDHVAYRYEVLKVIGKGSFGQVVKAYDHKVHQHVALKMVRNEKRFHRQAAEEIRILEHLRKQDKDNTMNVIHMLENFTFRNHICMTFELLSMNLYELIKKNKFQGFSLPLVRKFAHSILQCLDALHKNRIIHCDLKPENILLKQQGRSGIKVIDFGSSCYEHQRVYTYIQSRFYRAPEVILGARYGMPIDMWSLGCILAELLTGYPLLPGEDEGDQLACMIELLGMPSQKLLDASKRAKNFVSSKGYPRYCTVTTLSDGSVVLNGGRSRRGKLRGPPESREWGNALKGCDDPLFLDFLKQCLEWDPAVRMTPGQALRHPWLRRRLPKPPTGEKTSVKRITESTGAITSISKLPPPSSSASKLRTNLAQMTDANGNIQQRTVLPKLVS
The settings on record: at 0.1 µM.

For assay [7], the target named is T1, Dual specificity tyrosine-phosphorylation-regulated kinase 2 (Homo sapiens). The settings on record: at 1 µM.
Assay [8] has as its target Glycogen synthase kinase-3 alpha (Homo sapiens) (UniProt P49840). The settings on record: at 0.1 µM.
Assay [9] has the same target. The settings on record: at 1 µM.
Assay [10] has as its target Glycogen synthase kinase-3 beta (Homo sapiens) (UniProt P49841). The settings on record: at 0.1 µM.
Assay [11] shares this target. The settings on record: at 1 µM.
Assay [12] has as its target Homeodomain-interacting protein kinase 1 (Homo sapiens) (UniProt Q86Z02). The settings on record: at 0.1 µM.
Assay [13] shares this target. The settings on record: at 1 µM.
In assay [14] the target is T2, Homeodomain-interacting protein kinase 4 (Homo sapiens) (UniProt Q8NE63).
T2 sequence (whole entry): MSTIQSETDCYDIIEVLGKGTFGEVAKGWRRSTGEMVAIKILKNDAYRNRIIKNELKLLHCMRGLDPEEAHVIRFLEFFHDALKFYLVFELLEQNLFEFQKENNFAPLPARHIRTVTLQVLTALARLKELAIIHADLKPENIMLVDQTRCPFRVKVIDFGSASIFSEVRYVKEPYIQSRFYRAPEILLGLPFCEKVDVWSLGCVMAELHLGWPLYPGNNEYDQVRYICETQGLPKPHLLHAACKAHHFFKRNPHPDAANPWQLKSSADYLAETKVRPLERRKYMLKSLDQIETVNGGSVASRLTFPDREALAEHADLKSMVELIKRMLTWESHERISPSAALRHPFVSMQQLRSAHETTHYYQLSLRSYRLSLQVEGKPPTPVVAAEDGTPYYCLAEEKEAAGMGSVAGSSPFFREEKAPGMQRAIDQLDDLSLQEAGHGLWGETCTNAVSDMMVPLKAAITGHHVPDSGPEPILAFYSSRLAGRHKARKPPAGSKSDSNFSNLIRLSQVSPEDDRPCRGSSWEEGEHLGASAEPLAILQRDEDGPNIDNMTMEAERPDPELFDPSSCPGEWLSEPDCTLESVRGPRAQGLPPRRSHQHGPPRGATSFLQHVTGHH
The settings on record: at 0.1 µM.

The target in assay [15] is T2, Homeodomain-interacting protein kinase 4 (Homo sapiens). The settings on record: at 1 µM.
Assay [16] deals with Mitogen-activated protein kinase 9 (Homo sapiens) (UniProt P45984). The settings on record: at 0.1 µM.
For assay [17] the target is unchanged. The settings on record: at 1 µM.
Assay [18] has as its target Mitogen-activated protein kinase 1 (Homo sapiens) (UniProt P28482). The settings on record: at 0.1 µM.
The target is the same in assay [19]. The settings on record: at 1 µM.
The target in assay [20] is Mitogen-activated protein kinase 3 (Homo sapiens) (UniProt P27361). The settings on record: at 0.1 µM.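 Also: each value is a mean inhibition figure.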
Sequence of Mitogen-activated protein kinase 3 (Homo sapiens) (P27361 whole entry): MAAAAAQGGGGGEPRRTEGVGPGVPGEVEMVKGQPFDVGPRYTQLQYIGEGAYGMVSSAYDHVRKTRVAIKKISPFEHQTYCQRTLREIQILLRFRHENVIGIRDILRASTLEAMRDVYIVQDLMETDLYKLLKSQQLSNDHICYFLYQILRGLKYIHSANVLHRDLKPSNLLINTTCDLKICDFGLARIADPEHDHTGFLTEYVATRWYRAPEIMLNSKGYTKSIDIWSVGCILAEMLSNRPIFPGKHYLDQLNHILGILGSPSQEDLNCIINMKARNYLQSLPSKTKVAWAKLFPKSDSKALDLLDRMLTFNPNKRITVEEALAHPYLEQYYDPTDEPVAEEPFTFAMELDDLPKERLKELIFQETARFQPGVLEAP

Sequence of Glycogen synthase kinase-3 beta (Homo sapiens) (P49841 whole entry, looked up): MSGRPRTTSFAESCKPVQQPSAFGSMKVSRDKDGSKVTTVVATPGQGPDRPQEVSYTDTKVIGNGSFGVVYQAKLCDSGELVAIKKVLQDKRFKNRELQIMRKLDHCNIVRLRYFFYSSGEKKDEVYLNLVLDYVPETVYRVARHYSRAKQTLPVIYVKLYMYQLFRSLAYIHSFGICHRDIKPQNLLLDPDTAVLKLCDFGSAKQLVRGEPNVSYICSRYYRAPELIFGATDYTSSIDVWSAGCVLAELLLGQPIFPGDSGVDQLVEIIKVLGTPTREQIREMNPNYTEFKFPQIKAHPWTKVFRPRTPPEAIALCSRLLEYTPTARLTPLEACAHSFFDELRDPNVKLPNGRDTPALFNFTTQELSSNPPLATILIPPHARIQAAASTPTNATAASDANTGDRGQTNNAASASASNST
Sequence of Mitogen-activated protein kinase 1 (Homo sapiens) (P28482 whole entry): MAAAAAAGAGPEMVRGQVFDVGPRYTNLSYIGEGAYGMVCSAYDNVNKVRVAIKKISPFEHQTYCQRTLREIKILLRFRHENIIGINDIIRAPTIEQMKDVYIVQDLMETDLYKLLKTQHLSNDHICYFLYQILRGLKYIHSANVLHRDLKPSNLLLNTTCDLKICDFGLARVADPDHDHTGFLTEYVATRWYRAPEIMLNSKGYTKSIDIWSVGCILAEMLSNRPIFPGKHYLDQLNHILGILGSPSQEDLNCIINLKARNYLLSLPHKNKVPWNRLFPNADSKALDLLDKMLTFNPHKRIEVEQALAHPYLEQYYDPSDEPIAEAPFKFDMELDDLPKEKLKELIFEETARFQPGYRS
Sequence of Mitogen-activated protein kinase 9 (Homo sapiens) (P45984 whole entry, looked up): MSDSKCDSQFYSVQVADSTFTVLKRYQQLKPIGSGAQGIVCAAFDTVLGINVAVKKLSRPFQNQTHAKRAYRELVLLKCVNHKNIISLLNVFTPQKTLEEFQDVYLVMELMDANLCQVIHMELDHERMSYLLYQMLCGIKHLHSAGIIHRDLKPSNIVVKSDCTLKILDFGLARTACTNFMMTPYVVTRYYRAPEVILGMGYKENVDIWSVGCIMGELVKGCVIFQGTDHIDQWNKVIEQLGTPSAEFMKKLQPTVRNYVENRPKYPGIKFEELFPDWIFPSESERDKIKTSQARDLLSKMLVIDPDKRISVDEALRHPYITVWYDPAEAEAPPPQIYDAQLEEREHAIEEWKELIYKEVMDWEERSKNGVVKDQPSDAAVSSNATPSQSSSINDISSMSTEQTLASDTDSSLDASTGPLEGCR
Sequence of Dual specificity tyrosine-phosphorylation-regulated kinase 1B (Homo sapiens) (Q9Y463 whole entry, looked up): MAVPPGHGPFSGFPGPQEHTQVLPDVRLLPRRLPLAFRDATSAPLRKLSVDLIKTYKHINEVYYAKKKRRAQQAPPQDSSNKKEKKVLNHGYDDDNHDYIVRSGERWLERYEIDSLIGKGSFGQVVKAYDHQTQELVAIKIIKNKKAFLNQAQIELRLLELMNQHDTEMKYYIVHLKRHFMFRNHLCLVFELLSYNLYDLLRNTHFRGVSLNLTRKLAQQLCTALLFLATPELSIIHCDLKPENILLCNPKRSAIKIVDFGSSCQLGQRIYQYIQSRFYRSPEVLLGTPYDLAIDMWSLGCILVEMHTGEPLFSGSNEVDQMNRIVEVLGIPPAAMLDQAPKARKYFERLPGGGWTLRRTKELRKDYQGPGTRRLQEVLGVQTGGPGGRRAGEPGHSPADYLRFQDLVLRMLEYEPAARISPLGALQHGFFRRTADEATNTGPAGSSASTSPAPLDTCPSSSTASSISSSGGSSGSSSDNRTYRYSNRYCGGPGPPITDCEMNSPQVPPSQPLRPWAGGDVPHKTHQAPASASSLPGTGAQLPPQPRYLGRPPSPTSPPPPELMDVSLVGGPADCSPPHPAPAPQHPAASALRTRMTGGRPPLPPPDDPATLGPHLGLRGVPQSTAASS
Sequence of Dual specificity protein kinase CLK3 (Homo sapiens) (P49761 whole entry, looked up): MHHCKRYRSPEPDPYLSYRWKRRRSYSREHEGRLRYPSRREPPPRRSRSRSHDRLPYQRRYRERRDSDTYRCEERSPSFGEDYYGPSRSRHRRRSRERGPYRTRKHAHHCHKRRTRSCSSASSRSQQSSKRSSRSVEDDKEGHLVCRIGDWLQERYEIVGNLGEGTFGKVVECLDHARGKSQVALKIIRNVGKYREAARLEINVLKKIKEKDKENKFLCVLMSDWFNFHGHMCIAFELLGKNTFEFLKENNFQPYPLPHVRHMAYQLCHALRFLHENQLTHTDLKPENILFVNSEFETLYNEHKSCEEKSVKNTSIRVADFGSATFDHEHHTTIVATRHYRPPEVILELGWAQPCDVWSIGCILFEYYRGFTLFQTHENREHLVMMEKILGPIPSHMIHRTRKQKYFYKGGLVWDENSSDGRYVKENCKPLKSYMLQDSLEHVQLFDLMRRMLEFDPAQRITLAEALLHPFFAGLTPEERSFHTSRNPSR
Sequence of Homeodomain-interacting protein kinase 1 (Homo sapiens) (Q86Z02 whole entry, looked up): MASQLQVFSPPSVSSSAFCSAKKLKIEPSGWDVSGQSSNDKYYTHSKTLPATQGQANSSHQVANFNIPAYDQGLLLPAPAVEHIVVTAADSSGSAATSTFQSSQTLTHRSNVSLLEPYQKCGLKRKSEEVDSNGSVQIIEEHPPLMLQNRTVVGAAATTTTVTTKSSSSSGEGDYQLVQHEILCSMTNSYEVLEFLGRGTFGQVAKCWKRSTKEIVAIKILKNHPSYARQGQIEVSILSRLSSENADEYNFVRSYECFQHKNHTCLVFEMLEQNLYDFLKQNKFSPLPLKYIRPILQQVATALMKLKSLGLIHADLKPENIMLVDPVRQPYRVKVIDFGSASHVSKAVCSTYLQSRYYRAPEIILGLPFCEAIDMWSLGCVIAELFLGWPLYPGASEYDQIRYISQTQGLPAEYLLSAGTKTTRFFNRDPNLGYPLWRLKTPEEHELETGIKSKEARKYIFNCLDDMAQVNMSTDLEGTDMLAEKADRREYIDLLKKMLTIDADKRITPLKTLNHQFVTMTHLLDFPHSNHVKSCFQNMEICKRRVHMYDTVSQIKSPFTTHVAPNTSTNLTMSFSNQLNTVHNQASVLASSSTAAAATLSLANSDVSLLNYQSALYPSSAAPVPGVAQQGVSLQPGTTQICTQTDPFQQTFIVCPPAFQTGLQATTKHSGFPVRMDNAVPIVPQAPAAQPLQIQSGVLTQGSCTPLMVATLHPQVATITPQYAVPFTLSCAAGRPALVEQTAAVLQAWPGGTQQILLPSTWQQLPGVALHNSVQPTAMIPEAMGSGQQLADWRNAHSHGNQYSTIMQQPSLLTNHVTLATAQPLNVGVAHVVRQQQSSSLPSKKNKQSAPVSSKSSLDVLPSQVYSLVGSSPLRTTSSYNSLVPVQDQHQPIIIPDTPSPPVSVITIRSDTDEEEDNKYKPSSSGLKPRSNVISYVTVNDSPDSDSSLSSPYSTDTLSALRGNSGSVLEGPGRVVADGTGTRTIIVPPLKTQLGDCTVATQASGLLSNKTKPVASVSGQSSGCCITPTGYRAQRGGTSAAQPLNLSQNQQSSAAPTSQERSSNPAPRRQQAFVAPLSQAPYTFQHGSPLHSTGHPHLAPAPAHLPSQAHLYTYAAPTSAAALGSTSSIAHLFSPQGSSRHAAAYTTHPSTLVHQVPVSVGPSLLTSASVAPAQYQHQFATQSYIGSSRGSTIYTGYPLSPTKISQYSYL
Sequence of Glycogen synthase kinase-3 alpha (Homo sapiens) (P49840 2-483 limits assumed): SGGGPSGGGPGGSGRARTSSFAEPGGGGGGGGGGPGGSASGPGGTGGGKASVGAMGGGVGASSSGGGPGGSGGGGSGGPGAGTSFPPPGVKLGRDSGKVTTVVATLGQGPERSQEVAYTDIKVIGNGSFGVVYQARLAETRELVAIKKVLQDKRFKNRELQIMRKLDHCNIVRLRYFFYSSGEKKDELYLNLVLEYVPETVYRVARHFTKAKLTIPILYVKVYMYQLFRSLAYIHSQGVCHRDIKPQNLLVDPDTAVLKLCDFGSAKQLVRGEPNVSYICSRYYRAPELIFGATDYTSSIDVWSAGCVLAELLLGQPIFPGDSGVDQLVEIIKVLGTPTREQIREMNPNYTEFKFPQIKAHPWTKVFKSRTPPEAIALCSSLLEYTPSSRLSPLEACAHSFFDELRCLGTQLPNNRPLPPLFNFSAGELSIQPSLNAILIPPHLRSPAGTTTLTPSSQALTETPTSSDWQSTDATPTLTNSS

`CNC(=O)c1cncc(/C=C/c2ccccc2Cl)c1`: the inhibition is 0.64% in [1]; -0.68% in assay [2]; 0.12% in [3]; -0.37% in assay [4]; 0.88% in assay [5]; 1.32% in assay [6]. Besides, the inhibition in assay [7] was determined as 1.49%; in [8], 3.11%; in assay [9] it was 8.27%; in [10], 3.39%; in assay [11], 10%; in assay [12], 1.58%. For the same molecule, the inhibition in assay [13] was 2.44%; in assay [14], 0.63%; in [15], 1.63%; in [16], -1.14%; in [17], -1.36%; in assay [18] it was 0.37%. In addition, the inhibition was -1.68% in assay [19] and 0.99% in [20].
On to `COc1cc2c(cc1Nc1nc(Nc3ccsc3C(N)=O)c3cc[nH]c3n1)N(C(=O)CN(C)C)CCC2(C)C`, for which the inhibition in assay [1] was 4.74%; in [2] it was 4.97%; in [3] it was 15.5%; in assay [4], 1.64%; in [5], 10.2%; in assay [6], 4.55%. Besides, the inhibition worked out at 6.57% in assay [7]; 7.63% in assay [8]; 21.1% in assay [9]; 5.85% in [10]; 17% in assay [11]; 0.05% in assay [12]. For the same molecule, the inhibition is 7.66% in [13]; -0.16% in [14]; 6.13% in [15]; 7.73% in [16]; 13.9% in [17]; 4.87% in assay [18]. For the same molecule, the inhibition in assay [19] was 12.2%; in [20], 3.02%.
`c1ccc(COc2ccc(Nc3ncnc4ccc(-c5ccco5)cc34)cc2)cc1`: the inhibition is -0.29% in assay [1]; -1.32% in [2]; 3.87% in assay [3]; -0.39% in assay [4]; 0.34% in assay [5]; 0.31% in [6]. In addition, the inhibition was -1.53% in [7]; 1.11% in assay [8]; 1.51% in assay [9]; 0.28% in [10]; 2.25% in [11]; -3.03% in assay [12]. For the same molecule, the inhibition was -3.68% in [13]; 0.31% in assay [14]; 1.89% in assay [15]; 1.39% in assay [16]; 1.07% in [17]; 2.65% in assay [18]. In addition, the inhibition was -3.36% in assay [19] and 0.95% in assay [20].
Consider `Cc1ccc2c(-c3ccnc(Nc4ccccc4)n3)c(-c3ccc(F)cc3)nn2n1`, for which the inhibition in [1] is 1.61%; in assay [2] it was 0.7%; in assay [3] it was 5.42%; in assay [4], 1%; in assay [5], 3.35%; in assay [6], 3.2%. Moreover, the inhibition is 2.94% in [7]; 9.81% in assay [8]; 44.8% in assay [9]; 22.4% in assay [10]; 66.7% in [11]; -0.41% in assay [12]. Further, the inhibition came out at 7.55% in assay [13]; 2.12% in assay [14]; 4.2% in [15]; 44% in assay [16]; 81.2% in [17]; 4.23% in assay [18]. The inhibition in assay [19] came out at 10.5%; in [20], 3.56%.
Take `COC(=O)Nc1nc2ccc(S(=O)(=O)c3ccc(NC(=O)Nc4cc(C(F)(F)F)ccc4F)cc3)cc2[nH]1`: the inhibition in assay [1] was 0.84%; in [2], 1.81%; in assay [3], 3.41%; in assay [4] it was 0.89%; in [5], 0.66%; in assay [6], 2.74%. For the same molecule, the inhibition in assay [7] was 3.12%; in [8], 2.8%; in assay [9], 7.37%; in assay [10] it was 0.8%; in assay [11] it was 7.61%; in [12], -0.95%. The inhibition in assay [13] is 0.3%; in assay [14], -0.96%; in assay [15], 1.06%; in assay [16] it was 3.14%; in assay [17], 3.4%; in [18] it was 1.4%. Further, the inhibition amounted to 2.17% in assay [19] and 3% in assay [20].
For the molecule `CN(C)CCOc1ccc(-c2nc(-c3ccncc3)c(-c3ccc4c(c3)CC/C4=N\O)[nH]2)cc1`, the inhibition is 3.66% in [1]; 4.17% in assay [2]; 8.33% in assay [3]; 2.86% in assay [4]; 5.07% in assay [5]; 2.04% in assay [6]. The inhibition in assay [7] amounted to 4.1%; in assay [8] it was 5.08%; in assay [9] it was 9.93%; in [10], 4.7%; in assay [11], 9.68%; in assay [12] it was 6%. For the same molecule, the inhibition was 17.8% in [13]; 3.76% in assay [14]; 8.61% in assay [15]; -0.13% in [16]; 6.51% in assay [17]; 3.96% in assay [18]. In addition, the values for the inhibition in assay [19] and in assay [20] were 2.88% and 1.97%, respectively.
Regarding `Nc1nc(-c2ccc(F)cc2)c(-c2ccc3ncccc3n2)s1`, the inhibition is 6.28% in assay [1]; 8.98% in assay [2]; 37.4% in assay [3]; 3.54% in assay [4]; 19.8% in assay [5]; 3.22% in [6]. Further, the inhibition in assay [7] is 5.03%; in [8], 12.1%; in assay [9] it was 20.8%; in [10] it was 11%; in assay [11], 19.6%; in assay [12], 4.79%. Also, the inhibition came out at 13.9% in assay [13]; 4.95% in assay [14]; 11% in assay [15]; 6.33% in assay [16]; 25.3% in assay [17]; 4.29% in assay [18]. In addition, the figures for the inhibition in [19] and in assay [20] were 5.05% and 3.56%, respectively.
